Laboratory results reported in the supplement of paper PMC8975748.
Where a name gives a salt, the structure may show the parent alone.

These compounds were tested on Saccharomyces cerevisiae BY4741 SeMeCo community (assay: z-score of subpopulation abundance vs DMSO median, subpopulation auxotrophic for LUM; higher = larger share of this subpopulation than in DMSO controls). Conditions: 10 µM; 24 h; SM minimal medium; subpopulation (auxotrophy): LUM.
Description: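 Fluorescent four-plasmid SeMeCo (self-establishing metabolically cooperating S. cerevisiae BY4741 community; plasmids pH-mRuby2, pL-mWasabi, pU-eCFP, pM-TagRFP657) was grown 24 h in minimal SM medium with each Selleck FDA-approved drug at 10 µM in 384-well plates. Cells were fixed and imaged by high-content confocal microscopy. For each auxotrophic subpopulation (and the prototroph), a z-score gives the deviation from the DMSO vehicle-control population median.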

Going from `Cc1ncc([N+](=O)[O-])n1C` [Dimetridazole] to `CC[C@@H]1C(=O)OC[C@@H]1Cc1cncn1C` [Pilocarpine HCl], the “z-score of subpopulation abundance” value rises from -1.1 to -0.76.

First: N#Cc1ccc(Oc2ccc3c(c2)COB3O)cc1 [Crisaborole (AN2728)]
Second: COc1ccc2cc(C(=O)O)ccc2c1 [6-Methoxy-2-naphthoic acid]
The “z-score of subpopulation abundance” value of the first is higher: 3.54 for the first, -0.89 for the second.

First: OC(c1cc(C(F)(F)F)nc2c(C(F)(F)F)cccc12)C1CCCCN1 (stereo not given) [Mefloquine HCl]
Second: CC(C)(C)C1CCC(CC2=C(O)c3ccccc3C(=O)C2=O)CC1 (stereo not given) [Buparvaquone]
The “z-score of subpopulation abundance” value of the first is higher: 0.86 for the first, 0.35 for the second.

First: Clc1ccc2c(N3CCN(CCCN4CCN(c5ccnc6cc(Cl)ccc56)CC4)CC3)ccnc2c1 [Piperaquine phosphate]
Second: OC(CCCN1CCCCC1)(c1ccccc1)c1ccccc1 [Diphenidol HCl]
The “z-score of subpopulation abundance” value of the first is higher: -0.03 for the first, -0.35 for the second.

Going from `Cn1nnnc1SCC1=C(C(=O)O)N2C(=O)[C@@H](NC(=O)[C@H](OC=O)c3ccccc3)[C@H]2SC1` [Cefamandole nafate] to `N[C@@H](C(=O)N[C@@H]1C(=O)N2C(C(=O)O)=C(Cl)CS[C@H]12)c1ccccc1` [Cefaclor], the “z-score of subpopulation abundance” value rises from 0.16 to 0.65.

Compared with `CN1CCN2c3ncccc3Cc3ccccc3C2C1` (stereo not given) [Mirtazapine], `CN1CCC(=C2c3ccccc3CCc3sccc32)CC1` [Pizotifen Malate] is higher in “z-score of subpopulation abundance” value: -0.74 for the first, -0.55 for the second.

Going from `CCC[C@@H]1C[C@@H](C(=O)N[C@@H]([C@H]2O[C@H](SC)[C@H](O)[C@@H](O)[C@H]2O)[C@@H](C)O)N(C)C1` [Lincomycin HCl] to `NC[C@H]1O[C@H](O[C@H]2[C@H](O[C@@H]3O[C@H](CO)[C@@H](O)[C@H]3O)[C@@H](O)[C@H](N)C[C@@H]2N)[C@H](N)[C@@H](O)[C@@H]1O` [Ribostamycin Sulfate], the “z-score of subpopulation abundance” value rises from -0.87 to -0.84.

Compared with `CC(=O)OCC(CCn1cnc2cnc(N)nc21)COC(C)=O` [Famciclovir], `Cc1nc(=O)c2cc(CN(C)c3ccc(C(=O)N[C@@H](CCC(=O)O)C(=O)O)s3)ccc2[nH]1` [Raltitrexed] is lower in “z-score of subpopulation abundance” value: -0.18 for the first, -2.16 for the second.

Going from `C#C[C@]1(O)CC[C@H]2[C@@H]3CCC4=CC(=O)CC[C@@H]4[C@H]3C(=C)C[C@@]21CC` [Etonogestrel] to `C#C[C@]1(O)CC[C@H]2[C@@H]3CCc4cc(OC)ccc4[C@H]3CC[C@@]21C` [Mestranol], the “z-score of subpopulation abundance” value rises from -0.63 to -0.31.

First: CSCC1CN(/N=C/c2ccc([N+](=O)[O-])o2)C(=O)O1 (stereo not given) [Nifuratel]
Second: CNS(=O)(=O)CCc1ccc2[nH]cc(C3CCN(C)CC3)c2c1 [Naratriptan HCl]
The “z-score of subpopulation abundance” value of the first is lower: -2.95 for the first, -0.24 for the second.

Going from `CN1CCCN=C1/C=C/c1cccs1` [Pyrantel Pamoate] to `Cc1cnc(NC(=O)C2=C(O)c3ccccc3S(=O)(=O)N2C)s1` [Meloxicam], the “z-score of subpopulation abundance” value falls from -0.44 to -1.43.

First: O=C(O)C[C@H](O)C[C@H](O)/C=C/c1c(C2CC2)nc2ccccc2c1-c1ccc(F)cc1 [Pitavastatin Calcium]
Second: CC(C)c1c(C(=O)Nc2ccccc2)c(-c2ccccc2)c(-c2ccc(F)cc2)n1CC[C@@H](O)C[C@@H](O)CC(=O)O [Atorvastatin]
The “z-score of subpopulation abundance” value of the first is higher: 1.38 for the first, 0.92 for the second.

First: CCC(=O)NS(=O)(=O)c1ccc(-c2c(-c3ccccc3)noc2C)cc1 [Parecoxib Sodium]
Second: Nc1ccc(S(=O)(=O)Nc2ncccn2)cc1 [Sulfadiazine]
The “z-score of subpopulation abundance” value of the first is higher: 1.18 for the first, 0.42 for the second.

Going from `COc1cc(NS(=O)(=O)c2ccc(N)cc2)ncn1` [Sulfamonomethoxine] to `O=C1Nc2ccccc2C1=O` [Isatin], the “z-score of subpopulation abundance” value falls from 0.5 to -0.31.

First: CNCC[C@@H](Oc1ccccc1C)c1ccccc1 [Atomoxetine HCl]
Second: CC[C@H](c1ccc(O)cc1)[C@@H](CC)c1ccc(O)cc1 [Hexestrol]
The “z-score of subpopulation abundance” value of the first is higher: 0.05 for the first, -1.39 for the second.

First: CCCCCCCCCCCCCCCCCCOP(=O)([O-])OC1CC[N+](C)(C)CC1 [Perifosine (KRX-0401)]
Second: CCCCCC(=O)O[C@]1(C(C)=O)CC[C@H]2[C@@H]3CCC4=CC(=O)CC[C@]4(C)[C@H]3CC[C@@]21C [Hydroxyprogesterone caproate]
The “z-score of subpopulation abundance” value of the first is higher: 10.2 for the first, 1.15 for the second.

First: CC(=O)O[C@H]1C[C@@H]2CC[C@@H]3[C@H](CC[C@@]4(C)[C@H]3C[C@H]([N+]3(C)CCCCC3)[C@@H]4OC(C)=O)[C@@]2(C)C[C@@H]1N1CCCCC1 [Vecuronium Bromide]
Second: CC(=O)O[C@]1(C(C)=O)CC[C@H]2[C@@H]3C[C@H](C)C4=CC(=O)CC[C@]4(C)[C@H]3CC[C@@]21C [Medroxyprogesterone acetate]
The “z-score of subpopulation abundance” value of the first is higher: -0.05 for the first, -0.28 for the second.

Compared with `CC1CCc2c(N3CCC(O)CC3)c(F)cc3c(=O)c(C(=O)O)cn1c23` (stereo not given) [Nadifloxacin], `C[C@H]1COc2c(N3CCN(C)CC3)c(F)cc3c(=O)c(C(=O)O)cn1c23` [Levofloxacin] is lower in “z-score of subpopulation abundance” value: 0.27 for the first, -1.11 for the second.

Going from `CC1=C(C(=O)O)N2C(=O)[C@@H](NC(=O)[C@H](N)C3=CCC=CC3)[C@H]2SC1` [Cephradine monohydrate] to `C#C[C@]1(O)CC[C@H]2[C@@H]3CCc4cc(OC5CCCC5)ccc4[C@H]3CC[C@@]21C` [Quinestrol], the “z-score of subpopulation abundance” value rises from -0.79 to 0.36.

First: CC[C@H]1OC(=O)[C@H](C)[C@@H](O[C@H]2C[C@@](C)(OC)[C@@H](O)[C@H](C)O2)[C@H](C)[C@@H](O[C@@H]2O[C@H](C)C[C@H](N(C)C)[C@H]2O)[C@](C)(O)C[C@@H](C)C(=O)[C@H](C)[C@@H](O)[C@]1(C)O [Erythromycin]
Second: CCCCCNC(=N)N/N=C/c1c[nH]c2ccc(OC)cc12 [Tegaserod Maleate]
The “z-score of subpopulation abundance” value of the first is lower: 1.19 for the first, 1.92 for the second.
